From PubChem
Cav3 T inh: inhibitors of human Cav3.2 T-type calcium channel. O95180. Cav3.2-expressing cells, Fluo-4 calcium fluorescence FDSS; stronger effect = lower value. B-score at 10 µM. hit rate 4% among 100,000. AID 449739;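 active = single-dose well whose peak fluorescence ratio is a statistical outlier from its plate by either plate-standardised score or position-corrected B-score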
M1 ag: agonists of M1 muscarinic receptor; CHO-M1 cells, Fluo-4 calcium fluorescence, agonist mode; stronger effect = higher value; B-score at 10 µM; hit rate 3% among 64,000; AID 626;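 active = fluorescence rise, raw or as B-score row- and column-corrected plate score, outside the 99.7% band of its plate's samples, either direction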
PTK2B oligo ant: Pyk2 (human) oligomerization antagonism; Q14289; Q293 cells, Pyk2 FERM NanoBiT luminescence; stronger effect = lower value; z-score (the deposit names both 25 µM and 10 µM); hit rate 0.83% among 99,000; AID 1347419;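 active = Z-score of -3 or lower, scaled per plate to the spread of control and sample wells; inactive = z-score above -3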;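 note: negative z-score means lost luminescence so less FERM oligomerization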
Target sequence (Q14289 whole entry, looked up): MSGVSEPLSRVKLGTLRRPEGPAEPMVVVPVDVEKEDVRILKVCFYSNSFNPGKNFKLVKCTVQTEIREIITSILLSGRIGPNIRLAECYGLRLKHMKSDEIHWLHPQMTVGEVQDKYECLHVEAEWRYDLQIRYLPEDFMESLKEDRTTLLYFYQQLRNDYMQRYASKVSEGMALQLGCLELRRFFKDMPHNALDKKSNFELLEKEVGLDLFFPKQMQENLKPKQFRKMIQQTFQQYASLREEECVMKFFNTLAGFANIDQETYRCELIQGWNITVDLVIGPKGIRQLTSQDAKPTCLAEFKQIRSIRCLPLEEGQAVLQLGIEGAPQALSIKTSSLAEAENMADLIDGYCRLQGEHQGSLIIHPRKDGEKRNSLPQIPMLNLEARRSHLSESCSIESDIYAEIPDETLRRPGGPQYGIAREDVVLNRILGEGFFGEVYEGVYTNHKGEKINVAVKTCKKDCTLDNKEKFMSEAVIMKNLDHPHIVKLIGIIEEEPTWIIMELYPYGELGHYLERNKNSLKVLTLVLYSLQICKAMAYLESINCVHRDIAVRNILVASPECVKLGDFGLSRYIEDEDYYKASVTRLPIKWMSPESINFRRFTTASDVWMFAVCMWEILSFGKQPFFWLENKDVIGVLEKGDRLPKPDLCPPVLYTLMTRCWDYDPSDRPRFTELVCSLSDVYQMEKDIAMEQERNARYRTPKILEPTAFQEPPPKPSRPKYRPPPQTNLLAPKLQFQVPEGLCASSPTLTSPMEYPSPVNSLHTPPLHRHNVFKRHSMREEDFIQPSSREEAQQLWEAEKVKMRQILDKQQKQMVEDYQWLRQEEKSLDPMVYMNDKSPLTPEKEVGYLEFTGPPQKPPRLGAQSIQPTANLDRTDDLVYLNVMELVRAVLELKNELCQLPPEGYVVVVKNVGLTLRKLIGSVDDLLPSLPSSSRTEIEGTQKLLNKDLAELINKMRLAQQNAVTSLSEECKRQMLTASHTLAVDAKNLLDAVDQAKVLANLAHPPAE
M1 antagonist: antagonists of rat M1 muscarinic receptor; P08482; CHO-M1 cells, Fluo-4 calcium, ACh EC80 antagonist mode; stronger effect = lower value; B-score at 10 µM; hit rate 3.4% among 64,000;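 active = calcium fluorescence response, raw or row-and-column corrected B-score, differing from the plate sample mean either way at a set confidence level, mostly lower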
A number is an active result; i = inactive; nt = not tested or not shown. An excerpt weighted towards active compounds, which were near 7.1% of everything screened.

SMILES | Cav3 T inh | M1 ag | PTK2B oligo ant | M1 antagonist
CC(C)(C)c1ccc(C2=CC(c3ccccc3F)n3ncnc3N2)cc1 (centres undefined) | i | nt | nt | nt
CCn1cc(SCC(=O)NCc2ccc3c(c2)OCO3)c2ccccc21 | -3.9 | i | nt | i
COc1cc(NS(=O)(=O)c2ccc(NC(=S)NC(=O)c3sc4ccccc4c3Cl)cc2)nc(OC)n1 | nt | nt | i | nt
Cc1oc(-c2ccccc2F)nc1CN1CCC(C(=O)NCCC2=CCCCC2)CC1 | -5.73 | i | i | i
CCCC(=Nc1ccc(N)cc1)C1=C(O)C(C(=O)OC)C(C)(C)CC1=O (centres undefined) | -5.1 | nt | i | nt
Cc1ccc(-c2cn(S(=O)(=O)c3cccc4nsnc34)nc2N)cc1 | -7.76 | i | i | i
O=C(CSc1ncnc2nc[nH]c12)NCCc1ccccc1 | i | i | i | i
Cc1ccc2c(c1)C(c1ccncc1)=NNC(c1ccc(C(C)C)cc1)=N2 | i | nt | nt | nt
O=C(c1ccccc1F)N(Cc1ccc2c(c1)OCO2)Cc1cc2cc3c(cc2n2nnnc12)OCO3 | i | nt | i | nt
COc1ccc(S(=O)(=O)N2CCC(C(=O)N3CCc4ccccc4C3)CC2)cc1Cl | -4.6 | nt | i | nt
O=C(CSc1nc2ccccc2s1)Nc1ncccn1 | i | i | i | i
O=C(CC1(O)C(=O)N(C/C=C/c2ccccc2)c2ccccc21)c1ccccn1 (centres undefined) | i | i | i | 1.94
CCOC(=O)/C(=C\c1cccnc1)C(=O)c1cc(C(C)=O)c(Nc2ccccc2)s1 | 4.1 | nt | i | nt
CCOc1ccc(-c2[nH]ncc2Oc2ccccc2OCC)c(O)c1 | i | i | i | i
Cc1nnc(SCCn2c(N3CCCCC3)nc3c2c(=O)[nH]c(=O)n3C)s1 | nt | i | nt | i
CN(C)S(=O)(=O)c1ccc(Nc2ccc(-c3ccc4c(c3)OCCO4)nn2)cc1 | i | nt | i | nt
CC(C)CC(C(=O)Nc1ccc2c(c1)OCCO2)N1C(=O)c2ccccc2C1=O (centres undefined) | i | i | i | i
COC(=O)c1cc(=O)n(CCc2ccccc2F)c(=Nc2ccc(F)c(Cl)c2)s1 | -3.5 | nt | nt | nt
CCCCn1c(CCC)nc([N+](=O)[O-])c1Sc1ccc(Cl)cn1 | -9.04 | nt | i | nt
CCSc1nnc(NC(=O)NC(CC)(C(F)(F)F)C(F)(F)F)s1 | i | 5 | i | -1.39
c1ccc2c(Cn3ccnc3)c[nH]c2c1 | i | i | i | i
COc1ccc(C2=C(C=Nc3c(C)n(C)n(-c4ccccc4)c3=O)C(c3ccccc3C)c3ccccc3O2)cc1OC (centres undefined) | i | nt | i | nt
C/C(Cn1nc([N+](=O)[O-])cc1C)=N\NC(=O)c1cccc(Br)c1 | i | nt | i | nt
COc1ccc(CCn2c(N3CCN(Cc4ccccc4)CC3)nc3c2c(=O)[nH]c(=O)n3C)cc1 | i | i | i | i
CC(C)(C)OC(=O)CNC(=O)c1[nH]cnc1C(=O)Nc1ccc(Cl)cc1 | i | nt | nt | nt
SMILES | Cav3 T inh | M1 ag | PTK2B oligo ant | M1 antagonist
COc1ccc(OC)c(NC2=NC3(CCCC3)N=C(N)N2)c1 | i | i | i | i
COCCNC(=O)C(c1ccco1)N(C(=O)Cn1nnc2ccccc21)c1cc(C)ccc1C (centres undefined) | i | i | i | i
Cc1sc2ncn(CC(=O)OC(C)C)c(=O)c2c1C | i | nt | nt | nt
Cc1cc(C(=O)OCC(=O)NCc2ccco2)c(C)n1-c1ccc(F)cc1 | -4.4 | i | i | i
COc1ccc([N+](=O)[O-])cc1C1NN=C(c2ccccc2O)S1 (centres undefined) | -3.7 | nt | i | nt
CCOC(=O)Cc1cc(OC)c(OC)cc1Cc1cc(OC)c(OC)cc1CC(=O)OCC | i | nt | i | nt
Cc1cccc(-n2c(C)nc3sccc3c2=O)c1 | i | nt | i | nt
O=C(OCCN1C(=O)c2ccccc2C1=O)c1cccc(OC(F)F)c1 | i | i | i | i
O=C1c2[nH]nc(-c3ccccc3O)c2C(c2ccccc2F)N1Cc1ccco1 (centres undefined) | i | i | -3.4 | i
Cc1ccc(C(=O)Nc2cccc(C(=O)NCc3ccccc3)c2)o1 | i | 3.06 | i | i
COc1ccc(C(CCN2CCCC(C)C2)c2c(OC)cc(OC)c3c2OC(=O)CC3c2cc(OC)c(OC)c(OC)c2)cc1 (centres undefined) | i | nt | nt | nt
CCOC(=O)CN1C(=O)C(Sc2n[nH]c(-c3ccc(C)cc3)n2)CCc2ccccc21 (centres undefined) | -3.46 | nt | i | nt
CCN(CC)c1ccc(/C=C(/C#N)c2nc3ccc(C)cc3[nH]2)c(OC(C)C)c1 | -5.47 | nt | -3.06 | nt
O=C(CSCC(=O)N1CCCc2ccccc21)Nc1nc(-c2ccccc2)cs1 | i | nt | nt | nt
O=C(CN1CCCCC1)Nc1ccccc1NC(=O)CN1CCCCC1 | i | i | i | i
CCCc1nnc(SCC(=O)N2C(C)CCCC2C)n1CC1CCCO1 (centres undefined) | i | nt | i | nt
Cc1ccccc1N/C(SCc1ccc(Cl)cc1)=C(/C#N)C(=O)NCc1ccco1 | -5.48 | nt | i | nt
O=C(NCc1cccc(C(F)(F)F)c1)C1CC(c2ccccc2C(F)(F)F)=NO1 (centres undefined) | i | nt | nt | nt
O=c1c2ccccc2nc(SCc2cn3ccsc3n2)n1-c1ccccc1F | i | i | -3.5 | i
COc1ccc(-c2oc(/N=C/N3CCOCC3)c(C#N)c2-c2ccc(OC)cc2)cc1 | i | i | -3.57 | i
CC(C)(C)OC(=O)NCCCC1=CC2=CC(=O)C(C)(O)C(=O)C2=CO1 (centres undefined) | i | nt | nt | nt
CCOc1ccc(N2C(=O)Nc3ccccc3C2(O)C(=O)NCc2ccc3c(c2)OCO3)cc1 (centres undefined) | i | nt | i | nt
COc1cc(/C=N/N(C)c2ccccc2)cc(Cl)c1O | i | nt | -3.05 | nt
CC1CCCCN1Cc1nc2c(c(=O)n(C)c(=O)n2C)n1CCCc1ccccc1 (centres undefined) | nt | i | i | i
CC(C)OCCCN1C(=O)c2[nH]nc(-c3ccccc3O)c2C1c1cccc(Cl)c1 (centres undefined) | i | i | -3.2 | i
SMILES | Cav3 T inh | M1 ag | PTK2B oligo ant | M1 antagonist
O=C(NCc1ccccc1Cl)C1CCCN(S(=O)(=O)c2cccc3nsnc23)C1 (centres undefined) | i | nt | i | nt
COc1cc(C(=O)N2CCN(Cc3ccccc3C(F)(F)F)CC2)cc(OC)c1OC | nt | i | i | i
O=C(NC1CCCCC1NC(=O)c1cccs1)c1cccs1 (centres undefined) | i | i | i | i
COCCNC(=O)C(=O)Nc1ccc(Br)cc1 | i | nt | i | nt
NC(=O)SCC(=O)Nc1ccc(Cl)cc1 | i | i | i | i
Cc1ccc(NC(=O)CN(c2ccccc2)S(=O)(=O)N(C)C)cc1C | -3.6 | nt | i | nt
COc1ccccc1N1CCN(CC(O)c2ccc3cc[nH]c3c2)CC1 (centres undefined) | -5.56 | i | nt | i
O=c1cc(CN2CCN(S(=O)(=O)c3ccc4c(c3)OCCO4)CC2)c2ccc(O)cc2o1 | i | nt | -3.87 | nt
O=C(CSc1nnc(COc2ccccc2)n1-c1ccccc1)c1cccs1 | -6.9 | i | i | i
COCCCN1C(=O)c2[nH]nc(-c3ccccc3O)c2C1c1cccc(Cl)c1 (centres undefined) | -6.4 | i | -3 | i
Clc1ccc(Cc2nc(-c3cccnc3)no2)cc1 | i | nt | i | nt
CC1(c2ccc(Cl)c(Cl)c2)NC(=S)N2C1NC(=S)N2c1ccccc1 (centres undefined) | -5.4 | nt | i | nt
CCN(CC)C(=O)C1CCCN(c2ccc([N+](=O)[O-])cc2/C=N/NC(=O)c2cccc(Br)c2)C1 (centres undefined) | -7.15 | nt | i | nt
CCCOc1ccc(OCCOCCN2CCc3ccccc3C2)cc1 | i | nt | i | nt
COc1ccc(C2C=C(c3ccc(C)cc3)Nc3ncnn32)cc1 (centres undefined) | nt | 33.1 | i | i
CCOCCCNC(=O)c1cc2c(-c3ccc(Cl)cc3)nn(C)c2s1 | i | i | nt | i
O=C(c1cc(NC(=O)C23CC4CC(CC(C4)C2)C3)cc(NC(=O)C23CC4CC(CC(C4)C2)C3)c1)N1CCCCC1 | -8 | nt | nt | nt
CC1CCCN(Cc2nc3c(c(=O)n(C)c(=O)n3C)n2CCCc2ccccc2)C1 (centres undefined) | i | 2.4 | i | i
O=C(NCCNC(=O)c1cc(OCC(F)(F)F)ccc1OCC(F)(F)F)Nc1ccc(Cl)cc1 | -4.07 | nt | nt | nt
